Measured values as given in PubChem BioAssay (Tox21).
A number with no mark means an inactive call. Entries that show only a call come without a potency. Active and inactive are the calls of the source. Unless noted, calls follow the shape of the dose curve; as a rule, active = well fitted curve in the direction sought with a large enough effect in the repeat runs; inconclusive = weak or mixed curves; inactive = no such curve, though single readings can be large; an effect the other way counts as inactive or inconclusive.

Legend:
[1] = qHTS assay to identify small molecule antagonists of the thyroid receptor (TR) signaling pathway - cell viability counter screen (AID 743064); also: nearly all actives have a fitted effect of over 50% in size; also: potency is read from the fitted curve at half-maximal effect
Procedure, shortened: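 GH3.TRE-Luc rat pituitary cells carrying a TRE-luciferase reporter were treated with compound plus 1 nM T3 (final) for 23.5 h at 37 °C. Viability was then read in the same wells by CellTiter-Fluor fluorescence after a further 30 min.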

[2] = qHTS assay to identify small molecule antagonists of the thyroid receptor (TR) signaling pathway (AID 743065); also: nearly all actives have a fitted effect of over 55% in size; also: potency is read from the fitted curve at half-maximal effect
Procedure, shortened: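 GH3.TRE-Luc rat pituitary cells carrying two TR response elements driving luciferase were plated for 4 h, given compound plus 1 nM T3 (final), and incubated 23.5 h at 37 C. ONE-Glo luminescence measured reporter inhibition; CellTiter-Fluor fluorescence tracked cytotoxicity.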

[3] = test system: thyroid hormone receptor (rat, GH3 cells); test: qHTS assay to identify small molecule agonists of the thyroid receptor (TR) signaling pathway (AID 743066; calls by dose curve)
[4] = qHTS assay to identify small molecule antagonists of the estrogen receptor alpha (ER-alpha) signaling pathway - cell viability counter screen (AID 743074; calls by dose curve; also: nearly all actives have a fitted effect of over 45% in size; also: potency is read from the fitted curve at half-maximal effect)
[5] = qHTS assay to identify small molecule antagonists of the estrogen receptor alpha (ER-alpha) signaling pathway using the BG1 cell line - cell viability counter screen (AID 743081);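 also: compound given together with 17beta-estradiol as the ER stimulus; nearly all actives have a fitted effect of over 45% in size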; also: potency is read from the fitted curve at half-maximal effect
[6] = target: Aromatase (Homo sapiens) (UniProt P11511); test: qHTS assay to identify aromatase inhibitors (AID 743083); also: nearly all actives have a fitted effect of over 55% in size; also: potency is read from the fitted curve at half-maximal effect
Sequence of Aromatase (Homo sapiens) (P11511 whole entry, looked up): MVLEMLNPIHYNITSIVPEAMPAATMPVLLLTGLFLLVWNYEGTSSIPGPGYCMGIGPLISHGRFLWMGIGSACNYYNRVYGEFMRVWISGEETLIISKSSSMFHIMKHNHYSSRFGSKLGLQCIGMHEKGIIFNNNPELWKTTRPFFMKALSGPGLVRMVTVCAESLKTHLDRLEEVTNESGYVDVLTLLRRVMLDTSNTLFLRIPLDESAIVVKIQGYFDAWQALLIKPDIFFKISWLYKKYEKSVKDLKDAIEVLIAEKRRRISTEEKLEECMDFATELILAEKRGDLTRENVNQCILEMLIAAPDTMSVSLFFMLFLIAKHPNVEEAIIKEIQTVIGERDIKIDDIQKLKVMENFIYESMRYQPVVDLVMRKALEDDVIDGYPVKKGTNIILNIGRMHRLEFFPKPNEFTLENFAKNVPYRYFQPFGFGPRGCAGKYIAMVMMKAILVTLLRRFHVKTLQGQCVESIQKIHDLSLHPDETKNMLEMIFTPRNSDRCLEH

[7] = qHTS assay to identify aromatase inhibitors - cell viability counter screen (AID 743084);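 also: cells stimulated with testosterone during compound exposure; nearly all actives have a fitted effect of over 55% in size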; also: potency is read from the fitted curve at half-maximal effect
[8] = target: Aryl hydrocarbon receptor (Homo sapiens) (UniProt P35869); test: qHTS assay to identify small molecule that activate the aryl hydrocarbon receptor (AhR) signaling pathway (AID 743085);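 also: HG2L7.5c1 human HepG2 liver cells with stably integrated DRE-driven firefly reporter; nearly all actives have a fitted effect of over 15% in size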
Sequence of Aryl hydrocarbon receptor (Homo sapiens) (P35869 whole entry, looked up): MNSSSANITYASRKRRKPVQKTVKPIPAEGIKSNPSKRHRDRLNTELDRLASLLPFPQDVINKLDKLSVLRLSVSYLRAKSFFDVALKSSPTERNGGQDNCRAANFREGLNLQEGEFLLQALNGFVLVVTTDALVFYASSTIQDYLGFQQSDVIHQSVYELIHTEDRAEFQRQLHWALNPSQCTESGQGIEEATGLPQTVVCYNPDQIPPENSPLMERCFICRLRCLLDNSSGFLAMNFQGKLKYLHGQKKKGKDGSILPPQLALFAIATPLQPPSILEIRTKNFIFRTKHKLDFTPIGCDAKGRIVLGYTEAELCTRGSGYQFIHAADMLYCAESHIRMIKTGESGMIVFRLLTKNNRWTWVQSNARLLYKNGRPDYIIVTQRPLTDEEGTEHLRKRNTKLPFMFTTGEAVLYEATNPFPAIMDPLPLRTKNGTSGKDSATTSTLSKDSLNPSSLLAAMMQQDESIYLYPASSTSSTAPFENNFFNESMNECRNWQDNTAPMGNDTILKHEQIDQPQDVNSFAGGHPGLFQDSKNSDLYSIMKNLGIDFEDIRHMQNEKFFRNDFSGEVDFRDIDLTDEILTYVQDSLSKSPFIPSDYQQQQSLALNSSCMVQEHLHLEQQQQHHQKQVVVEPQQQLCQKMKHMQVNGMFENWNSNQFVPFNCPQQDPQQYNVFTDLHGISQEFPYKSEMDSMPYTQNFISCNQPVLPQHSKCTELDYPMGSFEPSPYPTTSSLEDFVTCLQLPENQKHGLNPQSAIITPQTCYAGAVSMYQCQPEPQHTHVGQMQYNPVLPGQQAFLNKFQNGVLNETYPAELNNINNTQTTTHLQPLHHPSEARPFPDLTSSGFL
Procedure, shortened: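 HepG2 cells (HG2L7.5c1) stably carrying a firefly luciferase reporter driven by 20 dioxin responsive elements were exposed to compound for 24 h at 37C after a 5 h settling period; luminescence rise (ONE-Glo) indicated activation.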

[9] = target: Peroxisome proliferator-activated receptor gamma (Homo sapiens) (UniProt P37231); test: qHTS assay to identify small molecule agonists of the peroxisome proliferator-activated receptor gamma (PPARg) signaling pathway (AID 743094; active = well fitted activation curve with a large enough effect in the signal ratio in the repeat runs, not every such curve was filed as active; inconclusive = weak or mixed curves, or effect the other way; inactive = no such curve, though single readings can be large or run the other way; the % refers to the signal ratio)
Sequence of Peroxisome proliferator-activated receptor gamma (Homo sapiens) (P37231 whole entry, looked up): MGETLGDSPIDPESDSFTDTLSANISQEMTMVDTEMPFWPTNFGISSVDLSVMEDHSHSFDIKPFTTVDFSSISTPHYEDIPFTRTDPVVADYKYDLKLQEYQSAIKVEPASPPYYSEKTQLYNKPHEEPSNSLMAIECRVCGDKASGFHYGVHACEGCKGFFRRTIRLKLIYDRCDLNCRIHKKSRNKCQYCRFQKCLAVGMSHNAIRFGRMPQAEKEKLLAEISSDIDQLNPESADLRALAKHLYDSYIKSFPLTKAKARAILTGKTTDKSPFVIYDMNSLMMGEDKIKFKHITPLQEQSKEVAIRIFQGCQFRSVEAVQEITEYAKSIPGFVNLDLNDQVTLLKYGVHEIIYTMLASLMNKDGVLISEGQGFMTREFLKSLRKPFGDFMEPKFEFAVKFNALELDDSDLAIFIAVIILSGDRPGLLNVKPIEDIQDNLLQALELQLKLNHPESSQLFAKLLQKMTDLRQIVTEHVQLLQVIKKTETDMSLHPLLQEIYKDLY
Procedure, shortened: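 HEK293H PPARg-bla cells, 5 h settle at 37C/5% CO2; compound (DMSO) 17 h, 37C; B/G FRET substrate 1 h RT; fluorescence intensity read-out. qHTS format.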

[10] = qHTS assay to identify small molecule phospholipidosis (PLD) inducers (AID 1259344; active = well fitted curve in the direction sought with a large enough effect; inconclusive = small, poorly fitted or top-dose-only effect, or another doubt; inactive = no such curve, though single readings can be large; an effect the other way counts as inactive or inconclusive)
Procedure, shortened: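 Cells (HepG2, 900 per well) attach for 4 h, receive LipidTOX Red and compound together, incubate 24 h at 37 C, are fixed 30 min with paraformaldehyde/Hoechst, then imaged at one site per well.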

[11] = target: Estrogen receptor (Homo sapiens) (UniProt P03372); test: qHTS assay to identify small molecule antagonists of the estrogen receptor alpha (ER-alpha) signaling pathway (AID 743069; active = well fitted curve in the direction sought with a large enough effect in the signal ratio in the repeat runs, not every such curve was filed as active; inconclusive = weak or mixed curves, or effect the other way; inactive = no such curve, though single readings can be large or run the other way; the % refers to the signal ratio)
Sequence of Estrogen receptor (Homo sapiens) (P03372 whole entry, looked up): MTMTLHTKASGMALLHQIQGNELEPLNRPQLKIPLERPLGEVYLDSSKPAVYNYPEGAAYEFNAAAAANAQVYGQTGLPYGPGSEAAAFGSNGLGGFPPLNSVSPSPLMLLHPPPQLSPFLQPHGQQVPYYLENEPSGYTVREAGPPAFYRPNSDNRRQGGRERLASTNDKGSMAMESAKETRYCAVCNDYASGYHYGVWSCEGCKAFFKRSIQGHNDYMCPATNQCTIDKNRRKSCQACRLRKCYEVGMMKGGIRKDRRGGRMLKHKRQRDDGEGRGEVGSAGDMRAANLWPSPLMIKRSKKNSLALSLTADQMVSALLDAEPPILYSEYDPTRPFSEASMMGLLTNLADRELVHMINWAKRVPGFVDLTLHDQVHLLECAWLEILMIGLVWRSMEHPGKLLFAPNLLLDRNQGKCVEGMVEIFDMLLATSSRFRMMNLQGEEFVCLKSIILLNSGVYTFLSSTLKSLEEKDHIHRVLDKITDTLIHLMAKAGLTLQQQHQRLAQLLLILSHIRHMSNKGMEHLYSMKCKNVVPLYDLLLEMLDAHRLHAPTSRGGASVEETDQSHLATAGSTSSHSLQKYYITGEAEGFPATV
Procedure, shortened: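 Screening used a UAS-driven beta-lactamase reporter integrated into HEK293 cells expressing ER-alpha, stimulated with 17beta-estradiol alongside test compounds over 18 hr at 37C; signal came from LiveBLAzer B/G FRET fluorescence.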

[12] = target: Estrogen receptor (Homo sapiens) (UniProt P03372); test: qHTS assay to identify small molecule agonists of the estrogen receptor alpha (ER-alpha) signaling pathway using the BG1 cell line (AID 743079); conditions: BG1Luc4E2 cells, ERE-luciferase agonist, 22 h; activation: at 70.3 µM (top of the series); also: nearly all actives have a fitted effect of over 20% in size
[13] = qHTS assay to identify small molecule that activate the aryl hydrocarbon receptor (AhR) signaling pathway - cell viability counter screen (AID 743086); also: nearly all actives have a fitted effect of over 45% in size; also: potency is read from the fitted curve at half-maximal effect
Procedure, shortened: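 HepG2-AhR-luc (HG2L7.5c1) cells, 4000/well, were preincubated 5 h at 37C, exposed to compound in qHTS format for 24 hr at 37C, then given CellTiter-Fluor for 30 min; viability was read as fluorescence in the reporter wells.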

[14] = target: Estrogen receptor (Homo sapiens) (UniProt P03372); test: qHTS assay to identify small molecule agonists of the estrogen receptor alpha (ER-alpha) signaling pathway (AID 743075; calls by dose curve; also: potency is read from the fitted curve at half-maximal effect)
[15] = qHTS assay to identify small molecule antagonists of the estrogen receptor alpha (ER-alpha) signaling pathway using the BG1 cell line (AID 743080; calls by dose curve; also: nearly all actives have a fitted effect of over 25% in size; also: potency is read from the fitted curve at half-maximal effect)
Procedure, shortened: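 Antagonist mode: compounds in DMSO were pinned onto BG1-Luc-4E2 cells alongside 17beta-estradiol agonist, incubated 21.5 h, and ERE-driven luciferase measured with ONE-Glo. Cytotoxicity was multiplexed using CellTiter-Fluor fluorescence.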

Compound	Potency [1]	Potency [2]	Potency [3]	Potency [4]	Potency [5]	Potency [6]	Potency [7]	Potency [8]	Potency [9]	PLD induction [10]	Potency [11]	Potency [12]	Potency [13]	Potency [10]	Potency [14]	Potency [15]	activation [12]
C[C@H]1C[C@@H]2[C@H]([C@@H](O)C[C@@]3(C)[C@H]2CC[C@]3(O)C(=O)COC(=O)CCC(=O)O)[C@@]2(C)C=CC(=O)C=C12	inactive	inactive	inactive	10.7 µM (active)	inactive	inactive	inactive	inactive	inactive	0.704% [at 7.66 µM]	–	–	–	–	–	–	–
CCC(=O)OCC(=O)[C@@]1(OC(=O)CC)[C@@H](C)C[C@H]2[C@@H]3CCC4=CC(=O)C=C[C@]4(C)[C@@]3(Cl)[C@@H](O)C[C@@]21C	inactive	–	inactive	inactive	inactive	2.66 µM (active)	inactive	–	–	–	inactive	inactive	inactive	inactive	–	–	–
CN1CCN(CCCN2c3ccccc3Sc3ccccc32)CC1	13.3 µM (active)	23.7 µM (active)	–	inactive	–	–	–	inactive	inactive	–	–	inactive	–	inactive	inactive	inactive	–
CC1(C)N=C(N)N=C(N)N1c1ccc(Cl)cc1	inactive	–	inactive	12 µM (active)	inactive	inactive	inactive	inactive	–	-3.82% [at 7.66 µM]	inactive	–	inactive	–	inactive	inactive	–
C#C[C@]1(OC(C)=O)CC[C@H]2[C@@H]3CCC4=CC(=O)CC[C@@H]4[C@H]3CC[C@@]21C	inactive	9.44 µM (active)	inactive	–	inactive	–	–	–	inactive	1.06% [at 7.66 µM]	–	–	inactive	–	–	–	–
O=C(O)c1cc2ccccc2c(Cc2c(O)c(C(=O)O)cc3ccccc23)c1O	inactive	inactive	inactive	inactive	–	inactive	inactive	–	–	–	–	–	inactive	inactive	–	–	–
Cc1cccc(C)c1N(CCCc1cccnc1)C(=O)C(C)N (stereo not drawn)	inactive	–	inactive	inactive	inactive	5.96 µM (active)	inactive	inactive	inactive	-1.49% [at 1.53 µM]	inactive	inactive	inactive	–	inactive	inactive	–
CCN(CC)c1ccc(C(=C2C=CC(=[N+](CC)CC)C=C2)c2ccccc2)cc1	0.335 µM (active)	0.335 µM (active)	–	4.77 µM (active)	–	3.35 µM (active)	7.5 µM (active)	inactive	–	–	–	–	5.96 µM (active)	inactive	–	5.96 µM (active)	–
COc1cc(NCCCC(C)N)c2ncccc2c1 (stereo not drawn)	15 µM (active)	–	inactive	inactive	18.8 µM (active)	–	–	–	–	–	inactive	–	inactive	inactive	inactive	–	–
CO[C@H]1C[C@H](O[C@H]2[C@H](C)O[C@@H](O[C@@H]3/C(C)=C/C[C@@H]4C[C@@H](C[C@]5(C=C[C@H](C)[C@@H](C6CCCCC6)O5)O4)OC(=O)[C@@H]4C=C(C)[C@@H](O)[C@H]5OC/C(=C\C=C\[C@@H]3C)[C@]54O)C[C@@H]2OC)O[C@@H](C)[C@@H]1O	2.66 µM (active)	2.66 µM (active)	–	16.9 µM (active)	21.1 µM (active)	inactive	inactive	inactive	–	–	–	–	inactive	inactive	inactive	–	–
Cn1cc(NC(=O)c2cc(NC(=O)c3cc(NC=O)cn3C)cn2C)cc1C(=O)NCCC(=N)N	inactive	inactive	inactive	inactive	inactive	inactive	inactive	inactive	inactive	–	–	–	–	inactive	–	–	–
CS(=O)(=O)Nc1cc2occ(NC=O)c(=O)c2cc1Oc1ccccc1	inactive	inactive	inactive	inactive	inactive	inactive	inactive	inactive	inactive	–	–	–	–	inactive	–	–	–
O=C(NOC[C@H](O)CO)c1ccc(F)c(F)c1Nc1ccc(I)cc1F	inactive	inactive	inactive	–	inactive	inactive	inactive	–	inactive	–	–	inactive	inactive	inactive	inactive	inactive	–
CO/N=C(\C(=O)N[C@@H]1C(=O)N2C(C(=O)OCOC(=O)C(C)(C)C)=C(/C=C\c3scnc3C)CS[C@H]12)c1csc(N)n1	–	inactive	inactive	inactive	inactive	inactive	inactive	–	–	-0.933% [at 7.66 µM]	–	inactive	inactive	–	inactive	inactive	–
CCCCc1cc2c(=O)c(C(=O)OC)c[nH]c2cc1OCc1ccccc1	–	inactive	inactive	inactive	–	inactive	inactive	inactive	inactive	–	inactive	inactive	–	inactive	inactive	inactive	–
CCCCCCCCCCCCCCCC(=O)OC[C@@H](NC(=O)C(Cl)Cl)[C@H](O)c1ccc([N+](=O)[O-])cc1	–	inactive	inactive	–	inactive	inactive	inactive	inactive	inactive	–	–	inactive	inactive	inactive	–	inactive	–
CCC(=O)O[C@H]1CC[C@H]2[C@@H]3CCc4cc(O)ccc4[C@H]3CC[C@]12C	–	26.6 µM (active)	–	inactive	inactive	inactive	inactive	–	inactive	–	–	–	inactive	inactive	0.0013 µM [inconclusive] (active)	–	52.2% (active)
